Reference: publication PMC4336329 (PLoS ONE, 2015)
In all, about 310,000 compounds went through this assay and about 14,000 (4.5%) showed an effect of 50% or more. Effects have a minus sign here. Only a selection was taken, and strong results are over-represented in it overall.

Biological target: human ether-à-go-go-related gene (hERG) potassium channel (human, UniProt Q12809)
Test: primary screen, population patch clamp on CHO cells stably expressing hERG; higher = less effect of the substance
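Further: peak tail current of the secondary pulse compared with the same well before compound.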

Sequence of human ether-à-go-go-related gene (hERG) potassium channel (Q12809 whole entry, looked up): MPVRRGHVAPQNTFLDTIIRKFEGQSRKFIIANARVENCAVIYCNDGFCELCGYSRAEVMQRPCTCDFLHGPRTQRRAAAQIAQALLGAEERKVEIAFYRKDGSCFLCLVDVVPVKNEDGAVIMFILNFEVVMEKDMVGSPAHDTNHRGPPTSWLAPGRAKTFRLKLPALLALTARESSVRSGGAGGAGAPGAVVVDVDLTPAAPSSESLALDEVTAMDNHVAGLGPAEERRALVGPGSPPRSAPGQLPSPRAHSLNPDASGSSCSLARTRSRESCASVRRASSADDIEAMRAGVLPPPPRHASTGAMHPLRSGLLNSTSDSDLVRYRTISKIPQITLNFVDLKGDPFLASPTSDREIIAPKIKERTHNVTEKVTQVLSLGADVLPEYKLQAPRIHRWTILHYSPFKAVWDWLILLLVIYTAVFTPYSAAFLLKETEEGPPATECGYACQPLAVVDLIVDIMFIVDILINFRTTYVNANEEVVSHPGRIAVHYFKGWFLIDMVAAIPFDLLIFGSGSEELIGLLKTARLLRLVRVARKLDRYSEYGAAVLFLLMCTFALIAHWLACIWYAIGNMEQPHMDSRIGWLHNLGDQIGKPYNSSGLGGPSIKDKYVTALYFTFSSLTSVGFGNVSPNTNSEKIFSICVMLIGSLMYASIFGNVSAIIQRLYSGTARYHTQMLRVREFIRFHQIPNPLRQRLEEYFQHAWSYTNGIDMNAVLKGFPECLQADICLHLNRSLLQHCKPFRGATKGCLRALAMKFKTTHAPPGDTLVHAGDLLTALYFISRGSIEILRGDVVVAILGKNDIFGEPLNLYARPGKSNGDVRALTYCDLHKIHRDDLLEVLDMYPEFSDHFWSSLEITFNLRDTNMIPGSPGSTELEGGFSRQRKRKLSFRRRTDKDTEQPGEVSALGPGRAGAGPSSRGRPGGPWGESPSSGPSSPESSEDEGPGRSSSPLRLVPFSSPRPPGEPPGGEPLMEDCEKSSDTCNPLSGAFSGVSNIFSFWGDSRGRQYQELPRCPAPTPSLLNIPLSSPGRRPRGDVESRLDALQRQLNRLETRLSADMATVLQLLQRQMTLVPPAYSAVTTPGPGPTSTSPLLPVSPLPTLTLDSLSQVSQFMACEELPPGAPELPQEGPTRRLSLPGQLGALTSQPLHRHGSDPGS

Structure (SMILES) | hERG current change (%, negative = inhibition) at 10uM [%]
CN1CCC(=NNC(=O)c2cc(-c3ccc(Cl)cc3)n[nH]2)CC1 | -16.4
Cc1ccc(C2CN(c3ccccc3)CC2C(=O)c2ccc(F)cc2)cc1 (stereo not shown) | -17
O=C(Nc1ccccc1SCC1CSc2nc3ccccc3c(=O)n21)c1cccc(Cl)c1 (stereo not shown) | -75.5
O=C1CC(NNc2nc3ccccc3s2)C(=O)N1c1ccc(F)cc1 (stereo not shown) | 3.25
O=C(c1ccc(Cl)cc1)N1CCN(CCOc2ccccc2)CC1 | -60.1
CN1/C(=C\C=Nc2ccccc2)C(C)(C)c2ccccc21 | -72.1
CC1CCC(NC(=O)C2CC(=O)N(c3ccc4c(c3)OCCO4)C2)CC1 (stereo not shown) | 8.92
Cc1ccc(-c2nc(Nc3cccc(O)c3)c3ccccc3n2)cc1 | 11.9
CC(C)(C)C(=O)Nc1ccc(C(=O)Nc2cc(NC(=O)c3ccc(NC(=O)C(C)(C)C)cc3)cc(C(=O)O)c2)cc1 | 6.62
CCN(CC)C(=O)C1CCCN(Cc2cccc(Oc3ccccc3)c2)C1 (stereo not shown) | -19.6
CCc1cc(=O)oc2cc(OS(C)(=O)=O)ccc12 | -5.44
CCCCNCCOCCOc1ccc(Cl)cc1Br.O=C(O)C(=O)O | -57.9
COc1ccc(S(=O)(=O)N2CCN(C)CC2)cc1C | 7.28
CCCS(=O)(=O)N1CCN(Cc2ccc(OCc3ccccc3)c(OC)c2)CC1.O=C(O)C(=O)O | -43.2
CC(C)(CC(=O)N1CCN(c2ccc(Cl)cc2)CC1)CC1=NS(=O)(=O)c2ccccc2N1 | -61.1
O=C(Nc1ccc(Cc2ccc(NC(=O)C3CC3)c(O)c2)cc1O)C1CC1 | 8.31
CCOc1ccc(-n2c(-c3ccccc3)nnc2-c2ccccc2)cc1 | -6.7
Brc1ccc(CNCc2cccs2)cc1 | -55.1
O=C(Oc1ccc2ccccc2c1)c1ccco1 | 5.27
CCc1ccc(N(C(=O)c2csnn2)C(C(=O)NC(C)(C)C)c2ccccn2)cc1 (stereo not shown) | -42.7
O=C(CSc1nccc(=O)[nH]1)Nc1ccc2c(c1)OCCO2 | 51.6
O=c1c2ccccc2nc2c3ccccc3c(NCc3ccco3)nn12 | -17.8

Structure (SMILES) | hERG current change (%, negative = inhibition) at 10uM [%]
Cn1cnnc1SCc1ccccc1[N+](=O)[O-] | 13.7
COc1ccc(/C(O)=C2/C(=O)C(=O)N(CCN(C)C)C2c2ccc(OC)c(OC)c2)c(C)c1 (stereo not shown) | 11
O=C(CCCCn1c(=S)[nH]c2ccsc2c1=O)NCc1ccco1 | 16.6
CCC1(C)Cc2c(sc3c2c(=O)n(-c2ccccc2)c(=O)n3C)CO1 (stereo not shown) | 5.26
COc1cc(C(=O)Nc2ccc(C(=O)c3cccs3)cc2)cc(OC)c1OC | -10.1
CN1CCN(C(=O)c2cc(=O)c3cc(Cl)ccc3o2)CC1 | -28.1
COc1ccc(/C=N/NC(=O)c2nnn(-c3nonc3N)c2-c2cccs2)c(OC)c1 | 13.1
CCN(CC)CCCN1C(=O)c2oc3ccccc3c(=O)c2C1c1cc(OC)ccc1OC (stereo not shown) | -13
COCC1CCN(C(=O)c2cc(COc3ccc4c(c3)CCCC4)on2)C1 (stereo not shown) | -24.9
COc1ccc(CCN(C)C(=O)C2CCN(Cc3ccc(C)cc3)CC2)cc1OC.O=C(O)C(=O)O | -60.8
c1ccc2c(c1)nc(NC1CCCCC1)c1nncn12 | -35.2
COc1ccc(NC(=O)c2cc3c(=O)n4ccccc4nc3n2C)c(OC)c1 | 2.99
CCC(=O)Nc1cccc(-c2nc3ccc(C)cc3o2)c1 | -13.4
CCOC(=O)C1(CCc2ccccc2)CCN(C(=O)c2occc2C)CC1 | -63.3
CC1(C)Cc2c(cnn2-c2ccccc2)C(NC(=O)c2ccoc2)C1 (stereo not shown) | -93.4
N#Cc1nc(Cc2cccc3ccccc23)oc1NCCCn1ccnc1 | -71
CCN1CCN(c2ncc(C(=O)Nc3ccccc3C(=O)OC)c3ccccc23)CC1 | -47.2
Cc1ccccc1NC(=O)c1ccccc1NC(=O)c1ccccc1F | 11.3
Cc1ccc(-c2nc(C(=O)NCCCN3CCOCC3)cc3c2[nH]c2ccccc23)cc1 | -15
Cc1ccc(OCCn2c(=O)n(C)c3ccccc32)cc1 | -1.88
COc1cccc(OC)c1C(=O)Nc1ccc(CN2CCCCC2)cc1 | 10.6
CCOC(=O)Cc1csc(NC(=O)c2ccc(S(=O)(=O)N3CCOCC3)cc2)n1 | -2.52

Structure (SMILES) | hERG current change (%, negative = inhibition) at 10uM [%]
CN(C)CCN(C(=O)c1ccc2ccccc2c1)c1nc2c(F)cccc2s1.Cl | -10.2
COc1cccc(NC(=O)Cn2cc(C(=O)C3CC3)c3ccccc32)c1 | 0.319
CCOc1ccc(NC(=O)CN(C)C(=O)Cc2ccsc2)cc1OCC | -11.2
COc1ccc(-n2nc(C(=O)NCC3CCCO3)c3ccccc3c2=O)cc1 (stereo not shown) | 31.7
O=[N+]([O-])c1ccc(-n2nncc2-c2ccc(Cl)cc2)cc1 | -72.7
Cc1ccc(C(=O)NC(C)c2ccc(-n3ccnc3)cc2)cc1 (stereo not shown) | -54
Cc1cc(C)c(C(=O)CN2C(=O)NC3(CCC(C)CC3)C2=O)cc1C (stereo not shown) | 11.1
OCCC1CN(Cc2cccnc2)CCN1CCc1ccccc1 (stereo not shown) | -34.8
CC(c1ccccc1)n1c(N2CCNCC2)nc2c1c(=O)[nH]c(=O)n2C (stereo not shown) | 6.32
CCCn1c(=S)[nH]c2cc(C(=O)NCC3CCCO3)ccc2c1=O (stereo not shown) | 3.73
Cn1nc(C(=O)Nc2cccc(S(=O)(=O)N3CCCC3)c2)c2ccccc2c1=O | -4.87
Cc1ccc(/C=N/NC(=O)Cn2cnc3ccccc32)o1 | 3.48
Cc1ccc2c(CC(=O)NCCc3ccc(S(N)(=O)=O)cc3)coc2c1 | -2.43
CC1CN(CCOc2ccc(Cl)cc2Cl)CC(C)O1.O=C(O)C(=O)O (stereo not shown) | -24.6
CCOC(=O)C1(CCOc2ccccc2)CCN(C(=O)c2ccc(-n3cccn3)cc2)CC1 | -78.9
Cn1nnnc1SCc1nc2scc(-c3ccccc3)c2c(=O)[nH]1 | -3.59
Cc1ccccc1NC(=O)CSc1nnc(CNC(=O)c2ccc3c(c2)OCO3)n1C | 1.34
CSc1nc(C)c(Oc2ccccc2)c(=O)n1C | 5.82
CC(=O)Oc1ccc(N2C(=O)CCC2=O)cc1 | 16
O=C(NCc1ccc2c(c1)OCO2)c1ccc(CN2CCc3ccccc3C2)cc1 | -52.5
COc1cccc(NC(=O)c2cccc(OC)c2OC)c1 | -0.56
Cn1c(NNC(=O)c2cccc3ccccc23)cc(=O)n(C)c1=O | 6.73

Structure (SMILES) | hERG current change (%, negative = inhibition) at 10uM [%]
CC(C)C[C@@H](CO)N1CCN(Cc2cccnc2)CCC1=O | 3.69
COc1ccc(S(=O)(=O)NCc2ccccn2)cc1Br | 12.5
CCCCN(Cc1ccccc1)C(=O)CCN1C(=O)C2C3C=CC(C3)C2C1=O (stereo not shown) | 1.48
O=C(NNC(=S)NC(=O)c1ccccc1[N+](=O)[O-])c1ccc(Cl)cc1Cl | -58.2
CCOc1ccc(/C=N/NC(=O)c2ccc(Cn3cc([N+](=O)[O-])cn3)o2)cc1 | -31.4
CC1CCCCC1NC(=O)CN(C)S(=O)(=O)c1cccc2cccnc12 (stereo not shown) | -0.115
COc1ccc(-c2cc(=[NH+]c3ccccc3)c3cc(C)ccc3o2)cc1.[O-][Cl+3]([O-])([O-])[O-] | 24.8
Cc1ccc(-c2cnn(-c3cccc(C(F)(F)F)c3)c2N)cc1 | -3.62
CC(=O)NNC(=O)c1csc(Cc2c(Cl)sc3ccc(Cl)cc23)n1 | -19.6
Cc1ccc(N2C(=O)C3C(C2=O)C(C(=O)c2ccc(Cl)cc2)N2CCCC32)cc1 (stereo not shown) | 2.31
COc1ccc(CCN2CC(C(=O)N(C)Cc3ccc(C)o3)CCC2=O)cc1 (stereo not shown) | -6.77
CC(=O)c1cccc(NC(=O)CCOc2ccccc2)c1 | 6.88
CCCCOc1ccc(/C=C/C(=O)N(CC)CC(=O)Nc2ccc3c(c2)OCCO3)cc1OC | -28.9
Cc1ccccc1C(=O)NCC(=O)NCC1(N2CCOCC2)CCCCC1 | -25.7
NS(=O)(=O)c1c(Sc2ccccc2C(=O)O)ccc2ccccc12 | 28.4
COc1ccc(S(=O)(=O)N2CCOCC2)cc1C(=O)N(C)Cc1ccccc1F | -37.8
CCOC(=O)N1CCC(N2Cc3cccc(C(=O)N4CCN(c5cccc(C)c5C)CC4)c3C2=O)CC1 | -36.7
COc1cccc(C2(c3cccc(OC)c3)CC2C(=O)Nc2ccccc2Cl)c1 (stereo not shown) | 14
CCn1cc(CN(C)S(=O)(=O)c2ccc3ccccc3c2)c(C)n1 | -1.17
